# Test results as given in PubChem BioAssay.
# The source made the active and inactive calls. Unless noted, the rule behind the calls is not given here.
# Tests used:
# [1] = tested on: Wnt5a (protein binding on small-molecule microarray); assay: Wnt5a binders on small-molecule microarray, primary screen, biophysical, 635/667 nm fluorescence (AID 1142); settings: 635 nm fluorescence, higher = more signal;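 note: fluorescence read at 667 nm with signal to noise per printed feature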
# [2] = cell viability in Huh7 cells, primary screen, cytotoxicity control for HCV replication inhibitor project, CellTiter-Glo luminescence, basal, 48 h (AID 1143); settings: Huh7 HCV replicon, higher = more signal, called active from +8 up or from −8 down;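 note: Huh7 hepatoma cells carrying a hepatitis C replication reporter with no stimulus; test concentration not given here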
# [3] = P. aeruginosa biofilm formation inhibitors, primary screen, PAO1 strain, BacTiter-Glo luminescence, LB-PBS (AID 1144); settings: 12 h, higher = more signal
# [4] = CREB reporter modulators without forskolin, primary screen, cell-based, PC12, CRE-LacZ reporter, unstimulated (AID 1145); settings: no forskolin, luminescence, 4.5 h, higher = more signal, called active from +8 up or from −8 down
# [5] = CREB reporter modulators under forskolin, primary screen, cell-based, PC12, CRE-LacZ reporter, forskolin-stimulated (AID 1146); settings: luminescence, 4.5 h, higher = more signal, called active from +8 up or from −8 down;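 note: PC12 cells with 6xCRE LacZ reporter stimulated by forskolin 10 µM; beta-galactosidase reporter signal reflecting CREB driven transcription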
# [6] = biological target: Streptavidin (Streptomyces avidinii) (UniProt P22629); assay: streptavidin binders on small-molecule microarray, primary screen, artefact control for SMM compound annotation, biophysical, 635/667 nm fluorescence (AID 1147); settings: streptavidin binding, higher = more signal;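 note: signal reflects streptavidin binding to arrayed compounds as a control protein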
# [7] = small-molecule binders of probe aInhba, primary screen, biochemical, small-molecule microarray, 635/667 nm fluorescence (AID 1148); settings: higher = more signal;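 note: score merges 667nm spot fluorescence with signal-to-noise for antibody binding to printed compounds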
# Torsin-1A (Homo sapiens) [8] = biological target: Torsin-1A (Homo sapiens) (UniProt O14656); assay: torsin A binders from cell lysate, primary screen, small-molecule microarray, wild-type, 635/667 nm (AID 1149); settings: COS7 hTOR1A-WT lysate, 635 nm fluorescence, higher = more signal
# Torsin-1A (Homo sapiens) [9] = biological target: Torsin-1A (Homo sapiens) (UniProt O14656); assay: small-molecule binders of mutant TOR1A in lysate, primary screen, cell lysate, small-molecule microarray, COS7 lysate, 635/667 nm fluorescence (AID 1150); settings: COS7 hTOR1A mutant lysate, 635 nm fluorescence, higher = more signal;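 note: score pools 667 nm emission and signal to noise measuring lysate protein binding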
# [10] = tested on: Sonic hedgehog protein (Shh); assay: small-molecule binders of Shh protein, primary screen, biochemical, small-molecule microarray, 635/667 nm fluorescence (AID 1151); settings: small-molecule microarray binding, 635 nm fluorescence; higher = more signal;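 note: Shh protein binding to compounds spotted on small-molecule microarray slides; score combines spot fluorescence intensity with signal-to-noise across triplicate slides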
# [11] = E. coli DRC41 culture turbidity changes, primary screen, E. coli filamentation inducer project, strain DRC41, OD650, 48 h (AID 1152);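 note: E. coli MC1000 strain DRC41 lacking acrAB efflux pump and sulA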; settings: E. coli DRC41 (acrAB sulA), higher = more signal, called active from +8 up or from −8 down
# [12] = small-molecule binders of probe aLefty1, primary screen, biochemical, small-molecule microarray, 635/667 nm fluorescence (AID 1153); settings: higher = more signal;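 note: score merges spot fluorescence with signal-to-noise ratio from the scanned slide images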
# [13] = PSAC antagonists in infected red cells, primary screen, cell-based, P. falciparum Indochina, OD700, 1 h (AID 1154); settings: P. falciparum Indochina infected RBC osmotic lysis, higher = more signal, called active from +8 up or from −8 down
# [14] = PSAC antagonists in infected red cells, primary screen, cell-based, P. falciparum Indochina, OD700, 2 h (AID 1155);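 note: lysis reports solute entry through the parasite surface anion channel PSAC; channel blockers reduce lysis of infected cells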; settings: P. falciparum Indochina infected erythrocytes, osmotic lysis OD700; higher = more signal, called active from +8 up or from −8 down
# [15] = osmotic lysis modulators in infected erythrocytes, primary screen, PSAC antagonist project, cell-based, P. falciparum Indochina, OD700, 3 h (AID 1156); settings: higher = more signal, called active from +8 up or from −8 down
# [16] = PSAC antagonists in infected red cells, primary screen, cell-based, P. falciparum Indochina, OD700, 18 h (AID 1157); settings: P. falciparum Indochina infected erythrocytes, osmotic lysis OD700, 18 h; higher = more signal, called active from +8 up or from −8 down
# [17] = modulators of S6 phosphorylation in cells, primary screen, cell-based, A549, cytoblot, luminescence, serum-stimulated (AID 1158); settings: A549 phospho-S6 cytoblot, 5 h, higher = more signal;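 note: serum-stimulated A549 lung adenocarcinoma cells; signal is phosphorylated S6 detected by cytoblot immunostaining with HRP secondary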
# [18] = biological target: NADPH oxidase 2 (Homo sapiens) (UniProt P04839); assay: NOX2-dependent H2O2 signal modulators, primary screen, NOX inhibitor project, cell-based, HEK293-NOX2, PMA-stimulated, Amplex Red fluorescence (AID 1159); settings: 45 min, higher = more signal, called active from +8 up or from −8 down; note: test concentration not given here
# [19] = biological target: NADPH oxidase 4 (Homo sapiens) (UniProt Q9NPH5); assay: NOX4-dependent H2O2 signal modulators, primary screen, NOX inhibitor project, cell-based, HEK293-NOX4, tetracycline-induced, Amplex Red fluorescence (AID 1160); settings: 45 min, higher = more signal, called active from +8 up or from −8 down
# [20] = biological target: NADPH oxidase 5 (Homo sapiens) (UniProt Q96PH1); assay: NOX5-dependent H2O2 signal modulators, primary screen, NOX inhibitor project, cell-based, HEK293-NOX5, Amplex Red fluorescence (AID 1161); settings: HEK293-NOX5, ionomycin, 45 min, higher = more signal
# NADPH oxidase 5 (Homo sapiens), sequence (Q96PH1 whole entry, looked up): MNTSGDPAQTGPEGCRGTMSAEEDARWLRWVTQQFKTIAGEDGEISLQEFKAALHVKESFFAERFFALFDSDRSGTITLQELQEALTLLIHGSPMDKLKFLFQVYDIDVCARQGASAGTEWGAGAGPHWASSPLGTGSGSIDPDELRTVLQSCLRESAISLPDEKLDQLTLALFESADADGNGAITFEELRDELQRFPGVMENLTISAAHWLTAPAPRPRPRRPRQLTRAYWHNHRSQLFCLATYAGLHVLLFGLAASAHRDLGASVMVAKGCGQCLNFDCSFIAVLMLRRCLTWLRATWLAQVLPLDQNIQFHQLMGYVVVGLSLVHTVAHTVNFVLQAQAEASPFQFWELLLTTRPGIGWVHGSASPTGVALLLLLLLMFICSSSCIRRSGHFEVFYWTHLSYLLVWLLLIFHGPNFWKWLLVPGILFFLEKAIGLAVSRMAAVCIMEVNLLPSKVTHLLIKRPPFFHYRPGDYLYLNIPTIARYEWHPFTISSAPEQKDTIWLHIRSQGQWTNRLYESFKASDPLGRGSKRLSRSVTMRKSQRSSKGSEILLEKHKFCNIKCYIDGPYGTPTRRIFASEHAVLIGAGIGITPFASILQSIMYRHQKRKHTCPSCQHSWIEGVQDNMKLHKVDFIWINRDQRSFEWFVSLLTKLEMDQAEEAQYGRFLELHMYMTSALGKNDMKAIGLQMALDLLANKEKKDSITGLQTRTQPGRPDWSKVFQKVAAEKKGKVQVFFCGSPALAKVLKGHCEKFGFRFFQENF
# Torsin-1A (Homo sapiens), sequence (O14656 whole entry, looked up): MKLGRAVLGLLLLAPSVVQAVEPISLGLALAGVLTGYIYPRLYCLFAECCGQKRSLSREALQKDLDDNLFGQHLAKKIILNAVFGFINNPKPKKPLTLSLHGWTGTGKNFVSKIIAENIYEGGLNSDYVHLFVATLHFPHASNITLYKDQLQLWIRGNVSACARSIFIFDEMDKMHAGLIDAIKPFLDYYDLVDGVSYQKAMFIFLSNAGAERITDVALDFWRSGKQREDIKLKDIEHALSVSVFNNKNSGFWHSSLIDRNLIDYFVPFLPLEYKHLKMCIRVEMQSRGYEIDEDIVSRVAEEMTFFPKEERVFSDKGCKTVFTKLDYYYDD
# NADPH oxidase 4 (Homo sapiens), sequence (Q9NPH5 whole entry, looked up): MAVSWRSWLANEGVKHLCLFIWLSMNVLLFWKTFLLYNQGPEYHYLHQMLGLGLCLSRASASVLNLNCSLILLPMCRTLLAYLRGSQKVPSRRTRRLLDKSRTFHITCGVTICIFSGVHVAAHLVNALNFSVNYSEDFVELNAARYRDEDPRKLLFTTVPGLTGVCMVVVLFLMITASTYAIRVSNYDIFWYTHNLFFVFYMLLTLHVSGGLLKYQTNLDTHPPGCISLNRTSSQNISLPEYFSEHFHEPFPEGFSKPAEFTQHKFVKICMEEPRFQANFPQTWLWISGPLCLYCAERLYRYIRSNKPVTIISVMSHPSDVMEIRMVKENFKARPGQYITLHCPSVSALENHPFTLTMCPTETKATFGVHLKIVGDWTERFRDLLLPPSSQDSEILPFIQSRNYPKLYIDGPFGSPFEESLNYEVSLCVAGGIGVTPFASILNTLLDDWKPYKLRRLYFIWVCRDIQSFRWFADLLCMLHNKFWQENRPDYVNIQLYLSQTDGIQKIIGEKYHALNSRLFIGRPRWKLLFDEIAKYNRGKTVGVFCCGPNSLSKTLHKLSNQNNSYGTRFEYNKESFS
# Streptavidin (Streptomyces avidinii), sequence (P22629 whole entry, looked up): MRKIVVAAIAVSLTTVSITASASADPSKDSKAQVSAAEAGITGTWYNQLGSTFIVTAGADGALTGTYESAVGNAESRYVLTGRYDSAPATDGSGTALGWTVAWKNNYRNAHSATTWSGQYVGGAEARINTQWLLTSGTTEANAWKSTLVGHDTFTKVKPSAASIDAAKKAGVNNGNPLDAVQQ
# NADPH oxidase 2 (Homo sapiens), sequence (P04839 whole entry, looked up): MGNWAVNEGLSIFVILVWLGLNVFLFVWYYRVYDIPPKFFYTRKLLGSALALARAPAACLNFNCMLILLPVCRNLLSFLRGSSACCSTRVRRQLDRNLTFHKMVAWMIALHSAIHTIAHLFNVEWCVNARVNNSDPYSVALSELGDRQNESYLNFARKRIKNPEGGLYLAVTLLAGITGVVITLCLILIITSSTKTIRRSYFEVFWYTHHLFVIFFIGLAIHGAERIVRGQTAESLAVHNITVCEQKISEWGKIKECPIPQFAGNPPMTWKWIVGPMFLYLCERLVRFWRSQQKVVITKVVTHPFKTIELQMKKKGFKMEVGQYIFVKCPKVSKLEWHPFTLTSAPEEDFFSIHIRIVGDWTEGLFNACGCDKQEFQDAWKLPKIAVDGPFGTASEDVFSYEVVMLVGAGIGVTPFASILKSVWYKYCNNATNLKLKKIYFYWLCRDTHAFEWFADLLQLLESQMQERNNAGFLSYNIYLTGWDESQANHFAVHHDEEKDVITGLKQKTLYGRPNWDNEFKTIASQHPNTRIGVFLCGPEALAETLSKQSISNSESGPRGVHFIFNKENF
Structure (SMILES),composite z-score [1],z-score [2],z-score [3],z-score [4],z-score [5],composite z-score [6],composite z-score [7],composite z-score (Torsin-1A (Homo sapiens) [8]),composite z-score (Torsin-1A (Homo sapiens) [9]),composite z-score [10],z-score [11],composite z-score [12],z-score [13],z-score [14],z-score [15],z-score [16],z-score [17],z-score [18],z-score [19],z-score [20]
CC(C)C[C@@H]1NC(=O)[C@@H]2C[C@H](C(=O)NCCCCCC[N+](C)(C)C)[C@H](c3cccc(OCCO)c3)N2C1=O,-0.391,-0.351 (inactive),-0.226 (inactive),-0.943 (inactive),-0.153 (inactive),-0.665,-0.128,-0.153,0.393,1.46,-0.407 (inactive),0.22,6.26 (inactive),1.35 (inactive),-0.953 (inactive),0.376 (inactive),-0.797,2.3 (inactive),1.31 (inactive),2.51
CCCCC(=O)N(CCN1CCOCC1)[C@@H]1CC(C(=O)NCCO)=C[C@H](Oc2c(I)cc(CO)cc2OC)[C@H]1O,-0.0408,0.0643 (inactive),-0.141 (inactive),1.4 (inactive),-1.19 (inactive),-0.0538,-0.253,0.314,-0.0203,0.655,1.4 (inactive),-0.235,3.89 (inactive),0.756 (inactive),0.098 (inactive),0.133 (inactive),-0.0612,-0.381 (inactive),0.577 (inactive),0.613
CC(C)N1CC=CC23O[C@@H]4/C=C\CCCOC(=O)C4[C@H]2C(=O)N(CCCCCCO)[C@@H]3C1=O (stereo not given in full),-0.0379,0.0722 (inactive),-0.0303 (inactive),-0.48 (inactive),-1.02 (inactive),-1.13,-0.205,-0.14,0.55,-0.0836,2.15 (inactive),0.248,0.904 (inactive),0.0039 (inactive),0.622 (inactive),0.133 (inactive),0.842,1 (inactive),0.105 (inactive),1.92
C=CCNC(=O)[C@H]1[C@@H]2C(=O)O[C@@H](c3ccccc3)[C@@H](c3ccccc3)N2[C@@H](c2ccc(OCCO)cc2)[C@]12C(=O)N(C(=O)OCCOC)c1ccc(C#Cc3ccc(OC)cc3)cc12,0.209,-5.38 (inactive),0.054 (inactive),-1.43 (inactive),-0.857 (inactive),0.51,0.152,0.563,0.86,1.72,2.2 (inactive),0.323,3.4 (inactive),1.31 (inactive),-0.0152 (inactive),0.121 (inactive),2.44,1.19 (inactive),0.615 (inactive),-0.0482
NC(=O)[C@@H]1[C@H]2C(=O)O[C@H](c3ccccc3)[C@H](c3ccccc3)N2[C@H](c2ccc(OCCO)cc2)[C@@]12C(=O)Nc1ccc(C#CCCO)cc12,0.257,-0.952 (inactive),-0.807 (inactive),-0.0515 (inactive),-0.195 (inactive),0.958,-0.0736,0.632,-0.565,0.0995,0.498 (inactive),0.0253,22.5 (active),4.8 (inactive),2.59 (inactive),0.908 (inactive),0.229,1.5 (inactive),1.15 (inactive),0.92
C=C(C)C1CCC(C(O)C2C=CC3C(=O)N(C)C(=O)C3N2Nc2cc(OC)c(OC)c(OC)c2)CC1 (stereo not given),0.109,0.454 (inactive),0.253 (inactive),0.243 (inactive),0.516 (inactive),0.889,0.222,-0.0834,0.44,1.11,-1.67 (inactive),0.361,0.541 (inactive),0.61 (inactive),-0.256 (inactive),0.901 (inactive),-0.681,-1.86 (inactive),-2.78 (inactive),-2.92
CN1C(=O)[C@@]2(Cc3ccccc3)N=C(c3ccc(OCCCO)cc3)O[C@H]2c2ccccc21,0.634,-4.44 (inactive),-0.458 (inactive),1.04 (inactive),-1.67 (inactive),0.0831,0.382,0.266,-0.0779,1.45,-0.0237 (inactive),0.501,31.8 (active),30.4 (active),2.93 (inactive),2.65 (inactive),0.385,-1.74 (inactive),0.151 (inactive),-1.64
CC(C)CCC[C@@H](C)[C@H]1CC[C@@]2(C)C3=C(CC[C@]12C)[C@@]1(C)CC[C@H](OC(=O)c2ccccc2)C(C)(C)C1CC3 (stereo not given in full),0.0964,-1.16 (inactive),-1.65 (inactive),0.581 (inactive),-0.653 (inactive),0.18,-0.178,0.316,0.171,0.364,2.94 (inactive),0.0939,-0.44 (inactive),-0.47 (inactive),-0.414 (inactive),-1.26 (inactive),1.64,-0.898 (inactive),0.288 (inactive),0.465
